SMILES strings stand for the structures. About 10,000 (2.8%) of roughly 360,000 compounds were called active. Another 4% or so got no clear call; they are omitted. Shown is part of a subset that was picked to be rich in actives. Values without a mark were called inactive. Calls come from the whole dose curve; as a rule, active = well fitted inhibition curve with a large enough effect; inconclusive = small, poorly fitted or top-dose-only effect; inactive = flat fitted curve, though single readings scatter.
% is set by controls: 0 for no effect and ±100 for the full control effect; potency is the fitted concentration of half-maximal effect.

Chain of Serine/threonine-protein kinase PLK1 (Homo sapiens) (P53350 whole entry, looked up, the tested form may be a part): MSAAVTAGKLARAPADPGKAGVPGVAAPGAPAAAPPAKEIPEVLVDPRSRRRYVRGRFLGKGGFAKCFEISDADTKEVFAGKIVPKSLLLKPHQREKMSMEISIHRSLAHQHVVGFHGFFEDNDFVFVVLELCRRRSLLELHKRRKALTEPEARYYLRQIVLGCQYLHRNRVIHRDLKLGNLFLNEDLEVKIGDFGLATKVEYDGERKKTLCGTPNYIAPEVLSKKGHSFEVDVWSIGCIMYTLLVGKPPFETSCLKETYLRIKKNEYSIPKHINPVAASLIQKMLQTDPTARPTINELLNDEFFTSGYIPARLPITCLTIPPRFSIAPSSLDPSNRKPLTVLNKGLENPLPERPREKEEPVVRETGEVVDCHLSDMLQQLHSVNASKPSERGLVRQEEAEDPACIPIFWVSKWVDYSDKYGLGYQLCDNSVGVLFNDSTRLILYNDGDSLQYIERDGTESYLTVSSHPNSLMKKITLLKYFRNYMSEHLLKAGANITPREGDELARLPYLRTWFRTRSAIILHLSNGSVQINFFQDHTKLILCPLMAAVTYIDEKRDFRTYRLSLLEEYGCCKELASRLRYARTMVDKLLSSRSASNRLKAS

The assay addresses Serine/threonine-protein kinase PLK1 (Homo sapiens) (UniProt P53350). As to the kind of experiment: qHTS for Inhibitors of PLK1-PDB (polo-like kinase 1 - polo-box domain): Primary Screen. For max response, negative = inhibition: series mostly up to about 57 µM. Note: nearly all actives have a fitted effect of over 65% in size. As to conditions: Plk1 PBD binding of FITC phosphopeptide, fluorescence polarization. The text has this:
The polo-like kinase 1 (Plk1) is a member of a conserved subfamily of serine / threonine protein kinases that plays a pivotal roles in cell proliferation. It has a C-terminal non-catalytic region called the polo-box domain (PBD) that plays a crucial role in the subcellular localization of the Plk1. […] Furthermore, depletion of the overexpressed Plk1 by RNAi efficiently induces apoptotic cell death in cancer and reduces tumor growth in mouse xenograft models. Thus, targeting Plk1 is an appealing strategy for anti-cancer therapy. Therefore, this project aimed to screen the Molecular Libraries Small Molecule Repository (MLSMR) using a novel approach to find inhibitors that target the Plk1 PBD instead of the conventional N-terminal catalytic domain. This project employed a fluorescence polarization (FP) assay using a FITC-conjugated phospho-9-mer (p-9-mer) peptide and purified human Plk1 PBD protein. The identified small molecule inhibitors of Plk1 PBD can then further be developed into useful tools for biomedical and clinical research that complements or replaces current relevant disease therapy. NIH Chemical Genomics Center [NCGC] NIH Molecular Libraries Probe Centers Network [MLPCN] MLPCN Grant: MH100728 Assay Submitter (PI): Kyung Lee, NCI
Four microliter of 25 nM FITC-p-9-mer + 60 nM Plk1 PBD in buffer solution (final concentrations 25 nM and 60 nM respectively) or 4 uL of 25 nM FITC-p-9-mer (final concentration 25 nM) in buffer will be dispensed into a 1,536 Greiner medium-binding black solid plate. Small molecules at final concentrations of 18 nM to 57 uM and positive control phospho-9-mer (sequence: Ac-PPLHSpTAI-NH2) at final concentrations 26 nM to 57 uM and phospho-13-mer (sequence: Ac-[…]pTAI-NH2) at final concentrations of 1 nM to 2.3 uM will be pin-transferred (23 nL) to the plate via a Kalypsys pin-tool robotics equipped with a 1,536-pin array. The reaction plate will be centrifuged for 1 min at 1000 rpm and incubated at room temperature for 10 min. The FITC fluorescence signals will be read using the PerkinElmer ViewLux plate reader at 480 / 20 nm excitation and 540 / 20 nm S and P polarization emission wavelengths. Reagent bottles will be kept submerged into 4 °C recirculating chiller bath and all liquid lines will be covered with aluminum foil to minimize degradation. Library plates will be screened starting from the lowest to the highest concentrations to minimize compound carryover. Vehicle only plates, with DMSO being pin-transferred instead of compound solutions, will be included regularly throughout the screen to record any systematic shifts in assay signal.
A general note: Quantitative high-throughput screening tests each substance at several concentrations.
As to `Cc1cc(=O)oc2c(C)c(OCC(=O)N3CCN(Cc4ccc5c(c4)OCO5)CC3)ccc12`, the max response, negative = inhibition is -7.37%. Consider `COC(=O)N(c1ccc(OC)cc1)P1(=S)OCCC(C)O1` (stereo unspecified), for which the Potency is 2.67 µM (active).

On to `CCC(C)n1c(O)c(/C=N/Nc2nc3c(c(=O)n(C)c(=O)n3C)n2C)c(=O)[nH]c1=S` (stereo unspecified), for which the max response, negative = inhibition is -11.1%.

Regarding `Cc1ccnc(-n2c(C)cc(/C=C3\C(=O)NC(=S)N(C)C3=O)c2C)c1`, the Potency was 2.38 µM (active). For the compound `COc1cccc(N2C(=O)NC(=O)/C(=C\c3ccc([N+](=O)[O-])s3)C2=O)c1`, the Potency was 5.32 µM (active). On the same count and under the same terms, then `CCOC(=O)[C@]12Cc3ccccc3[C@H]1N(C1CCCCC1)C(=O)c1cc(OC)ccc12`, with 10.6 µM (active). As to `O=C(O)C1CSC(c2cccnc2)N1` (stereo unspecified), the max response, negative = inhibition is -10%. On to `C=C(C)C1(CCCC)C(=O)NC(=S)NC1=O`, for which the max response, negative = inhibition was 0.58%.

On to `CCOc1ccc(-c2cc(C)[n+](CCN(CC)CC)c(-c3ccc(OCC)cc3)c2)cc1`, for which the max response, negative = inhibition was -4.15%. Regarding `Cc1ccc(N(C)C(=O)Oc2cccc3ccc(C)nc23)cc1`, the max response, negative = inhibition is 0.137%. Still for that read-out and setting: as for `CCOP(=O)(OCC)C(NC(=O)c1ccc(OC)cc1)C(Cl)(Cl)Cl` (stereo unspecified), the figure is 1.87%; as for `CCC(=O)OC(Cc1ccccc1)(c1ccccc1)C(C)CN(C)C` (stereo unspecified), -11.9%; as for `CC[N+](CC)(CC)CCCCCCCCCC[N+](CC)(CC)CC`, 3.96%. Turning to `C=CCN(CC=C)C(=O)Nc1ccc(OCC)cc1`, the max response, negative = inhibition is -8.48%. Same read-out and setting: as for `CCCC[N+]1(C)C2CC(OC(=O)C(CO)c3ccccc3)CC1C1OC12` (stereo unspecified), the figure is -0.372%. Still for that read-out and setting: as for `CC1=C(C(=O)Nc2ccccc2)SCCO1`, the figure is -5.57%; as for `COC(=O)C1=C(c2cc3ccccc3o2)C[C@@H]2CC[C@H]1N2C(=O)NC1CCCCC1`, 0.442%. The same measure, in the same setting: as for `COc1cc(C(=O)N2Cc3ccc(Br)cc3-n3nncc3C2)cc(OC)c1OC`, the figure is -10%; as for `CCC(=NCc1ccco1)c1c(O)n(Cc2ccccc2)c(=O)[nH]c1=O`, -18.9%.

Take `COc1cc(C(=S)N2CCOCC2)ccc1O`: the Potency is 11.9 µM (active).

Regarding `C/C=C/CC1(CC)C(=O)NC(=S)NC1=O`, the max response, negative = inhibition is -7.94%.

For the compound `C[C@H]1CN([C@@H](C)CO)C(=O)CCCn2nncc2CO[C@H]1CN(C)C(=O)Oc1ccccc1`, the max response, negative = inhibition is -3.55%.

In the case of `Cc1ccc(-n2c(C)cc(/C=C3\C(=O)NC(=O)N(C)C3=O)c2C)cc1C`, the max response, negative = inhibition was -15.6%.

In the case of `CC1CCCN1CCC(C(N)=O)(c1ccccc1)c1ccccc1` (stereo unspecified), the max response, negative = inhibition was -4.65%. As for `COc1ccc2c(c1)NP(=S)(c1ccccc1)N2` (stereo unspecified), the Potency was 3.36 µM (active).

With `COc1ccc(-c2nc(CS(=O)CC(=O)N3CCC4(CC3)OCCO4)c(C)o2)cc1` (stereo unspecified), the max response, negative = inhibition is -28%.

These data come from PubChem BioAssay AID720504 (National Center for Advancing Translational Sciences (NCATS), 2013).
